From PubChem BioAssay (Tox21) come the findings set out here.

Results filed as inconclusive are left out. Calls of active or inactive are those of the source. Calls come from the whole dose curve.
% is set by controls: 0 for no effect and ±100 for the full control effect.

The test can be described thus: qHTS assay to identify small molecule agonists of H2AX - cell viability counter screen (AID 1224847). Note: top concentration of the series differs between compounds; nearly all actives have a fitted effect of over 30% in size. Conditions: CHO-K1 viability, CellTiter-Glo luminescence, 3 h; series mostly up to 154 µM; activity change, negative = cytotoxicity: at the top concentration. The source says:
National Center for Advancing Translational Sciences [NCATS]
NIH Chemical Genomics Center [NCGC]
U.S. Environmental Protection Agency [EPA]
National Institutes of Environmental Health Sciences [NIEHS]
National Toxicology Program [NTP]
U.S. Food and Drug Administration [FDA]
HTRF phospho-H2AX (Ser139) assay (Cisbio Bioassays, US) enables the quantitative detection of the histone variant H2AX when phosphorylated on serine 139. When double-stranded DNA breaks, either by ionizing radiation or endogenous physiological processes, H2AX becomes phosphorylated at Ser139. This phospho-Ser139 serves as a sensitive biomarker for the detection of such breaks, localizing the site of DNA repair. So, HTRF phospho-H2AX Ser139 is a pertinent assay to study genome stability, the cell cycle, DNA repair, and it serves as a biomarker for cancer, and to understand aging. Wild type CHO-K1 cells were used to identify the inducers of Phospho-H2AX Ser 139 from the Tox21 compound collections. Also cytotoxicity of the Tox21 10K compound library against the CHO-K1 cell line was tested by measuring the cell viability using CellTiter-Glo assay (Promega, Madison, WI).
Tox21 Assay Protocol Summary:
The CHO-K1 cells suspended in culture medium containing 10% FBS were dispensed at 1000 cells/ 3 ul/well in 1536-well white wall/solid bottom plates (Greiner Bio-One North America, NC) using a Multidrop Combi (Thermo Fisher Scientific Inc., Waltham, MA). After the assay plates were incubated at 37C overnight, 23 nl of compounds at 15 concentrations (from 5-48 columns) or positive control (from 1 to 4 columns) were transferred to the assay plates using a Pintool station (Wako, San Diego, CA) into each well resulting in a final DMSO concentration of 0.76%. After 3hr incubation at 37C, 3 uL/well CellTiter-Glo luminescent cell viability reagent (Promega Corporation, Madison, WI) was added using a Flying Reagent Dispenser (FRD) (Aurora Discovery, CA). After incubation at room temperature for 30 min, the luminescence intensity was read using a ViewLux plate reader (PerkinElmer, Waltham, MA).
On to `CCCCCCCCCC(C)C=O` (stereo not given), for which the “activity change, negative = cytotoxicity” value is -0.112% (inactive).

For `CCCC(=O)OCc1ccccc1`, the “activity change, negative = cytotoxicity” value was 11.7% (inactive).

In the case of `COC(=O)c1cc(Cl)ccc1[N+](=O)[O-]`, the “activity change, negative = cytotoxicity” value was 4.78% (inactive).

Regarding `O=C1c2ccccc2C(=O)c2c1ccc(O)c2O`, the “activity change, negative = cytotoxicity” value is -11.9% [at 70.9 µM] (inactive).

As to `Cc1ccc(NC(=O)c2ccc(CN3CCN(C)CC3)cc2)cc1Nc1nccc(-c2cccnc2)n1`, the “activity change, negative = cytotoxicity” value was 2.63% [at 70.9 µM] (inactive).

For the molecule `CC(CC(C#N)(c1ccccc1)C(C)C)N(C)C` (stereo not given), the “activity change, negative = cytotoxicity” value was 1.19% [at 70.9 µM] (inactive).

On to `O=C(Nc1ccc2c(c1)Cc1ccccc1-2)C(F)(F)F`, for which the “activity change, negative = cytotoxicity” value was -4.78% (inactive).

Consider `O=C(O)c1c2ccccc2cc2ccccc12`, for which the “activity change, negative = cytotoxicity” value is 1.21% (inactive).

With `C/C=C1\[C@H]2C=C(C)C[C@]1(N)c1ccc(=O)[nH]c1C2`, the “activity change, negative = cytotoxicity” value was 3.1% [at 70.9 µM] (inactive).

As for `O=C(OC1C[C@H]2CC[C@@H](C1)[N+]21CCCC1)C(O)(c1ccccc1)c1ccccc1` (stereo not given in full), the “activity change, negative = cytotoxicity” value was -3.15% [at 70.9 µM] (inactive).

Consider `CC(C)(Cc1c[nH]c2ccccc12)NCC(O)COc1ccccc1C#N` (stereo not given), for which the “activity change, negative = cytotoxicity” value was -0.754% [at 70.9 µM] (inactive).

Regarding `CNc1ccccc1`, the “activity change, negative = cytotoxicity” value is 3.56% (inactive).

Turning to `CCCCCC1CCC(=O)O1` (stereo not given), the “activity change, negative = cytotoxicity” value was -1.71% (inactive).

`CC(O)CN` (stereo not given): the “activity change, negative = cytotoxicity” value was 3.55% (inactive).

In the case of `C=CC(=O)NC(C)(C)C`, the “activity change, negative = cytotoxicity” value was 8.72% (inactive).

For the molecule `CC(O)C(C)O` (stereo not given), the “activity change, negative = cytotoxicity” value is -3.33% (inactive).

Regarding `Cc1cc(SC2=C(O)C[C@@](CCc3ccc(N)cc3)(C(C)C)OC2=O)c(C(C)(C)C)cc1CO`, the “activity change, negative = cytotoxicity” value is 0.853% (inactive).

With `Cc1ccc2ccccc2c1[N+](=O)[O-]`, the “activity change, negative = cytotoxicity” value was 0.051% (inactive).

On to `CCOCCn1c(N2CCCN(C)CC2)nc2ccccc21`, for which the “activity change, negative = cytotoxicity” value is -0.992% [at 70.9 µM] (inactive).

Turning to `COC(=O)Cc1cccc2ccccc12`, the “activity change, negative = cytotoxicity” value was 2.34% (inactive).

For the molecule `O=C(O)c1cc(C(=O)O)c(C(=O)O)cc1C(=O)O`, the “activity change, negative = cytotoxicity” value was -1.26% (inactive).

Consider `C=CC(O)CCCCC` (stereo not given), for which the “activity change, negative = cytotoxicity” value was -0.545% (inactive).

Consider `C1=COCCC1`, for which the “activity change, negative = cytotoxicity” value was -0.49% (inactive).

For the molecule `CCc1c(C)[nH]c2c1C(=O)C(CN1CCOCC1)CC2` (stereo not given), the “activity change, negative = cytotoxicity” value was 0.87% [at 70.9 µM] (inactive).

Turning to `C[C@H](CN1CCCC1)C(=O)c1ccc(C(F)(F)F)cc1`, the “activity change, negative = cytotoxicity” value was 0.534% [at 70.9 µM] (inactive).

Regarding `CCCOC(C)=O`, the “activity change, negative = cytotoxicity” value was 1.21% (inactive).

As for `CCCCCCCCOCCCN`, the “activity change, negative = cytotoxicity” value was -11.6% (inactive).

For `CC(C)C/C=C(\C=O)c1ccccc1`, the “activity change, negative = cytotoxicity” value is -9.54% (inactive).

Take `C[Si](C)(C)O[Si](C)(C)O[Si](C)(C)C`: the “activity change, negative = cytotoxicity” value was 1.11% (inactive).

For `Cc1ccc2c(Cl)cc(Cl)c(O)c2n1`, the “activity change, negative = cytotoxicity” value was 4.08% [at 70.9 µM] (inactive).

`N#CCCCC(C#N)CCC#N` (stereo not given): the “activity change, negative = cytotoxicity” value is 0.251% (inactive).

`O=C(N[C@@H](Cc1ccccc1)[C@@H](O)C(=O)N1C[C@@H](O)[C@@H](O)C1)c1cc2cc(Cl)ccc2[nH]1`: the “activity change, negative = cytotoxicity” value was -9.56% (inactive).

As to `CCOc1ccc2c(c1)C(C)CC(C)(C)N2` (stereo not given), the “activity change, negative = cytotoxicity” value was -12.2% (inactive).

`O=C1OC(=O)C2CC=CCC12` (stereo not given): the “activity change, negative = cytotoxicity” value is 3.28% (inactive).

Consider `CC(C)(C)c1cc(C=O)cc(C(C)(C)C)c1O`, for which the “activity change, negative = cytotoxicity” value was 0.817% [at 70.9 µM] (inactive).

`O=P(c1ccccc1)(c1ccccc1)c1ccccc1`: the “activity change, negative = cytotoxicity” value is 4.41% (inactive).

As for `CC(C)=CCCC(C)C=O` (stereo not given), the “activity change, negative = cytotoxicity” value was -4.68% (inactive).

Turning to `OCCc1ccncc1`, the “activity change, negative = cytotoxicity” value was 0.488% (inactive).

On to `CC(C)=CCC[C@H](C)CCO`, for which the “activity change, negative = cytotoxicity” value is 1.77% (inactive).

With `CCCCCCCCCCCCCCCCN`, the “activity change, negative = cytotoxicity” value was 0.068% [at 70.9 µM] (inactive).
